Many of the other results were omitted from the sample, so hits are more common in it than they were.
CHX counter = affects cycloheximide protein synthesis inhibition readout, counter-screen; cell reporter, cycloheximide protein synthesis inhibition counterscreen; max response, %; actives 12% (n = 300,000); AID 2314; in the data active = max response mostly above about 13%, no sharp cut-off; inactive = mostly below about 14%; also: read at 38.3 µM for the half of the compounds with a filed dose; 0% is about no effect
FBPA Giardia inh = inhibitors of Giardia lamblia fructose-1,6-bisphosphate aldolase | A8B2U2 | purified Giardia FBPA | Potency, µM (highest dose often 59.6 µM), for inactives: top-dose activity, negative = inhibition, hits mostly inhibitors | actives 0.71% (n = 290,000); also: potency is read from the fitted curve at half-maximal effect; % is scaled to controls: 0 for no effect and ±100 for the full control effect; nearly all actives have a fitted effect of over 55% in size
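Giardia FBPA (40 nM reagent) was preincubated 10 min at RT with compound (up to 57.5 uM final), then substrate plus GAPDH/TPI/NAD/arsenate coupling system with diaphorase/resazurin was added; resorufin fluorescence (525/598 nm) was read after 20 min.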
LmPK inhibitor = LmPK (Leishmania mexicana) enzyme inhibition; actives 0.37% (n = 290,000); AID 1721; purified LmPK, Kinase-Glo ATP luminescence, 1 h; Potency, µM (top dose mostly 57.5 µM), inactives show at the highest dose activity change, negative = inhibition, usual class: inhibitors; also: potency is read from the fitted curve at half-maximal effect; % is scaled to controls: 0 for no effect and ±100 for the full control effect
Target sequence (Q27686 whole entry, looked up): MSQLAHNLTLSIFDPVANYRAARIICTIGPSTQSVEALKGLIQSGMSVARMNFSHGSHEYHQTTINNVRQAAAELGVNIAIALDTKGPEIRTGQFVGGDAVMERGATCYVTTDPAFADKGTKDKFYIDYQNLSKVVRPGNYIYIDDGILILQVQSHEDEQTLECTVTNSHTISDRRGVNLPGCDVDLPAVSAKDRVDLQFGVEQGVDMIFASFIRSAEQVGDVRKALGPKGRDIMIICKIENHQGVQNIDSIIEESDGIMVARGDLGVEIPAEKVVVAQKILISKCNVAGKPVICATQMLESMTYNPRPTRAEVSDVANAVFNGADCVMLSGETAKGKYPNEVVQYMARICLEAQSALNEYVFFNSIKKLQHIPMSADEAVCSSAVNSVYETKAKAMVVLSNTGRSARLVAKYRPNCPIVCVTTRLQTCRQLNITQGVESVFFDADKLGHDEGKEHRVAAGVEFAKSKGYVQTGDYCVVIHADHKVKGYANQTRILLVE
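Screened at intermediate enzyme activity to detect both inhibitors and activators: LmPK at 0.1 nM, with a 0.5 nM enzyme column as activation reference. PEP 0.5 mM, ADP 0.1 mM; ATP detected by luminescence after 1 h.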
Shiga inhibitor = inhibitors of Shiga toxin in Vero cells; Vero cells, Shiga toxin protein synthesis inhibition reporter; inhibition, % at 38.7 µM; actives 9.2% (n = 290,000); in the data active = inhibition mostly above about 28%, no sharp cut-off; inactive = mostly below about 43%; also: 0% is about no effect
RE007 growth inh = less growth of the S. pombe RE007 Vpr strain; S. pombe RE007 Vpr strain, BacTiter-Glo ATP luminescence, 24 h; Potency, µM (titrated, usually from 92.2 µM), for inactives: at the highest dose activity change, negative = less growth, most hits filed as inhibitors; actives 0.21% (n = 360,000); active = well fitted falling curve with a large enough effect; inconclusive = small, poorly fitted or top-dose-only effect; inactive = no such curve, though single readings can be large or run the other way; also: potency is read from the fitted curve at half-maximal effect; % is scaled to controls: 0 for no effect and ±100 for the full control effect; nearly all actives have a fitted effect of over 50% in size
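Fission yeast strain RE007, carrying one chromosomally integrated HIV-1 vpr copy, was seeded at OD 0.01 in PMG+AL medium with 23 nL pinned compound. After 24 h at 30 °C and 99% humidity, viability was read by BacTiter-Glo luminescence.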
Tb PYK inh = blocks Trypanosoma brucei pyruvate kinase; Q57TT1; TbPYK enzyme, Kinase-Glo Plus ATP luminescence, 45 min; Potency, µM (titrated, usually from 76.8 µM), for inactives: at the highest dose activity, negative = inhibition, most hits filed as inhibitors; actives 0.12% (n = 410,000); AID 624173; also: potency is read from the fitted curve at half-maximal effect; % is scaled to controls: 0 for no effect and ±100 for the full control effect; nearly all actives have a fitted effect of over 50% in size
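Luminescence from Kinase-Glo Plus, added after a 45-minute room-temperature reaction, served as the end-point read-out. The enzyme and substrate were preincubated with compound before ADP (130 uM final) initiated turnover. Concentration-effect curves came from normalized qHTS data.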
Numbers without * were called inactive; ? = inconclusive; / = no result shown; + = active, no number; [ ] = another dose, or the depositor's remark. Unless noted, calls follow the shape of the dose curve; as a rule, active = well fitted curve in the direction sought with a large enough effect; inconclusive = small, poorly fitted or top-dose-only effect, or another doubt; inactive = no such curve, though single readings can be large; an effect the other way counts as inactive or inconclusive.

SMILES	CHX counter	FBPA Giardia inh	LmPK inhibitor	Shiga inhibitor	RE007 growth inh	Tb PYK inh
CCCC(=O)Nc1ccc2oc(-c3cncc(Br)c3)nc2c1	48*	0%	-19%	58*	2%	0%
COc1ccc2nc(NC(=O)CCNC(=O)c3ccccc3Cl)sc2c1	33*	1%	-2%	77*	-2%	1%
COc1ccc(NC(=O)NCCc2cccc(Cl)c2)cc1OC	34*	-1%	0%	39	3%	3%
CN1C(=O)NC(=O)/C(=C/c2ccc(C(=O)O)cc2)C1=O	1	-8%	0%	-3	12%	?
C=CCCC(=O)N1CCC(n2nccc2NC(=O)c2ccc(OC)cc2)CC1	37*	/	1%	33	-6%	1%
COc1cccc(Cn2c(=O)c(-c3cccc(Cl)c3)nc3cncnc32)c1	/	-14%	/	/	/	-8%
COCCNc1oc(/C=C/c2ccccc2)nc1C#N	56*	-5%	-4%	113*	-2%	-6%
CC(C)(C)c1ccc2c(c1)C(=O)c1ccccc1C2=O	32*	0%	?	77*	13%	-25%
CCCn1c(-c2ccc(F)cc2)nc2c(NCCCCN(C)C)nc(C)nc21	/	0%	/	/	/	/
Cc1ccc(C(=O)CSc2nnc3ccc4ccccc4n23)cc1	/	/	/	/	/	-14%
CCCc1nc2ccc(NC(=O)c3cccs3)cc2c(=O)n1Cc1ccccc1Cl	12	-2%	4%	1	-6%	-11%
COc1cc(C(=O)OC2CC3CCC2(C)C3(C)C)ccc1OC(C)=O (stereo not given)	16*	7%	7%	-4	20%	-2%
COc1ccc2cc(-c3cc(C(=O)OCC(=O)Nc4c(C)n(C)n(-c5ccccc5)c4=O)c4ccccc4n3)ccc2c1	31*	0%	-12%	53*	6%	-8%
S=C(NCc1cccs1)Nc1cccc2ccccc12	2	-3%	0%	21	0%	2%
C[C@]12CC[C@@H]3c4ccc(O)cc4CC[C@H]3[C@@H]1C[C@H](O)C2O (stereo not given in full)	/	/	/	/	/	-9%
CCC1Oc2ccc(Cl)cc2N(CC(=O)NCCc2ccc(Cl)cc2)C1=O (stereo not given)	/	/	/	/	/	-3%
COc1cccc(OCc2cc(=O)n3c(-c4ccccc4)csc3n2)c1	/	/	/	/	/	-4%
CC(=O)Nc1nc2c(ccc3ccccc32)s1	9.9*	-5%	1%	20	-2%	-1%
CC1CCN(S(=O)(=O)c2cn(CC(=O)Nc3ccc(F)cc3)c(=O)c3ccccc23)CC1	/	/	/	/	/	-3%
CN(C)c1ccc(-c2ccc3ncnc(N(C)Cc4ccco4)c3c2)cc1	/	-27%	/	/	/	/
CCS(=O)CCSc1nc2ccccc2s1 (stereo not given)	32*	4%	1%	121*	-8%	2%
COc1ccc(NC(=O)C(OC(=O)c2cnccn2)c2ccccc2)cc1Cl (stereo not given)	17*	/	-9%	53	9%	-1%
Cc1cccc(/C=C/C(=O)c2ccc([N+](=O)[O-])o2)c1	/	/	/	/	7%	0%
COc1ccc(CC(=O)Nc2cccc(SC)c2)cc1	17*	-6%	-5%	19	33%	7%
CCCCOC(=O)Nc1cccc(C(C)=O)c1	23*	6%	-4%	72*	-4%	7%
SMILES	CHX counter	FBPA Giardia inh	LmPK inhibitor	Shiga inhibitor	RE007 growth inh	Tb PYK inh
COc1cc(NC(=O)Cn2nnc(-c3ccc(C(F)(F)F)cc3)n2)c(C(=O)O)cc1OC	/	/	/	/	/	-7%
O=C(CCc1ccccc1)NCc1ccc2c(c1)OCO2	14*	6%	-3%	19	10%	-6%
CCOC(=O)c1cc(OC(=O)c2ccccc2C)n(-c2ccccc2)n1	/	/	/	/	/	-20%
O=C/C(=C\Nc1ccccn1)c1nc2ccccc2o1	27*	-25%	3%	+	14%	2%
O=C(Cn1nnc(-c2ccccc2)n1)c1ccccc1	2	-1%	3%	84	-1%	4%
N#CC(C#N)=Cc1c(N2CCN(c3ccccc3)CC2)nc2ccccn2c1=O	33*	-2%	1%	82*	6%	3%
COc1cccc(-c2cc(C(=O)Nc3ccccc3SC)no2)c1	36*	-2%	-6%	35*	-14%	-4%
COc1ccc(CC(=O)N2CCC(n3nccc3NC(=O)C3CC3)CC2)cc1	1	/	-5%	15	3%	7%
COC(=O)N=Nc1c(O)[nH]c2ccc(Br)cc12	-1	4%	-1%	5	-12%	-17%
O=C(COc1ccc(Cl)cc1Cl)NC(=S)N1CCCc2ccccc21	43*	-27%	3%	67*	-1%	?
C(=N\Nc1nc(-c2ccccc2)cs1)/c1cccnc1	46*	-1%	2%	61*	5%	-26%
COc1ccc(C2=NOC(C(=O)NC(C)(C)C)C2)cc1 (stereo not given)	3	4%	3%	17	-7%	12%
CCN(CC)C(=O)Nc1cnc2ccccc2c1	18*	0%	-1%	48	-6%	-11%
COc1ccc2c(c1)CCc1c-2n[nH]c1C(=O)NCCC(C)C	43*	-9%	-2%	88*	4%	-1%
NS(=O)(=O)c1ccc(N=Nc2ccc(O)c3ncccc23)cc1	5	?	-3%	-9	/	-12%
Cc1ccc(-c2nc(C#N)c(NCC3CCCO3)o2)cc1 (stereo not given)	25*	2%	-14%	82*	-18%	2%
COc1ccc(/C=N/Nc2ccccn2)c(OC)c1OC	40*	2%	3%	74*	-23%	5%
CCn1c(=O)c2sccc2n2c(CCCC(=O)N3CCN(c4ccc(OC)cc4)CC3)nnc12	/	/	/	/	/	5%
O=C(CSc1nnnn1-c1ccccc1)c1ccco1	36*	-3%	0%	27	-3%	-3%
CC(=O)Nc1cc(-c2nc3ccccc3s2)ccc1C	/	/	/	/	/	-2%
Cc1cc(C)c2c(NC(=O)CCl)nn(C)c2n1	26	-1%	-3%	26	13%	0%
Cc1cc(Cl)ccc1NC(=O)CN1C(=O)COc2ccc(S(=O)(=O)N3CCC(C)CC3)cc21	/	/	/	/	/	1%
CCOc1cc(CNC(=O)C2CCN(c3nc4ccccc4[nH]3)CC2)cc(OCC)c1OCC	/	/	/	/	/	-9%[15.4 µM]
